From PubChem BioAssay
Activity calls are given as the source filed them.

Tests used:
[1] = tested on: Human papillomavirus type 1a protein E7 (residues 44-93); experiment: HPV1a E7 fragment binders on microarrays, primary screen, biochemical, small-molecule microarray, residues 44-93, 635 nm fluorescence (AID 1108); conditions: small-molecule microarray binding, fluorescence 635 nm; higher = more signal;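 further: E7 fragment applied at 1 µg/mL in TBST for 1 h at 4 C; score combines spot fluorescence with its signal to noise ratio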
[2] = modulators of HCV replicon luciferase signal, primary screen, HCV replication inhibitor project, Huh7 cells, luciferase reporter (AID 1109); conditions: 48 h, higher = more signal;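 further: huh7 hepatoma cells harbouring a luciferase neomycin HCV replicon reporter; luciferase luminescence as measure of HCV replicon replication; test concentration not given here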
[3] = biological target: Left-right determination factor 2 (Homo sapiens) (UniProt O00292); experiment: LEFTY2 binders on small-molecule microarrays, primary screen, biochemical, small-molecule microarray, 635 nm fluorescence scan (AID 1110); conditions: LEFTY2 binding, higher = more signal
[4] = biological target: Calmodulin-1 (Homo sapiens) (UniProt P0DP23); experiment: CALM1 binders on microarrays, EGTA buffer, profiling panel, biochemical, small-molecule microarray, Cy5-labelled CALM1 (AID 1111); conditions: Cy5-CALM1 binding fluorescence, higher = more signal;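 further: labelled calmodulin applied in Tris saline Tween buffer holding calcium plus EGTA and DTT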
[5] = biological target: Calmodulin-1 (Homo sapiens) (UniProt P0DP23); experiment: calcium-bound CALM1 binders on microarrays, profiling panel, artefact control for SMM control-protein annotation, biochemical, small-molecule microarray, Cy5-labelled CALM1, plus calcium (AID 1112); conditions: Cy5-CALM1 binding fluorescence, higher = more signal;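 further: score merges spot fluorescence with signal to noise from triplicate slides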
[6] = small-molecule microarray binders of probe aWnt5a, primary screen, biochemical, biotinylated probe, 635/667 nm fluorescence (AID 1113); conditions: higher = more signal;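 further: score merges 667 nm fluorescence intensity with signal-to-noise per printed feature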
[7] = small-molecule microarray binders of probe aShh, primary screen, biochemical, biotinylated probe, 635/667 nm fluorescence (AID 1114); conditions: higher = more signal;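 further: probe is biotin-labelled aShh protein from a stem cell growth factor screen; measures binding of labelled protein to compounds printed on the slide; score merges feature fluorescence at 667 nm with signal-to-noise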
[8] = small-molecule microarray binders of probe aNog, primary screen, biochemical, biotinylated probe, 635/667 nm fluorescence (AID 1115); conditions: higher = more signal;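 further: probe is biotinylated aNog protein used at 0.15 µg/mL for 1 h at 4 C; z-score combines 667 nm fluorescence of each spot with its signal to noise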
[9] = biological target: Torsin-1A-interacting protein 1 (Homo sapiens) (UniProt Q5JTV8); experiment: LAP1 binders from COS7 cell lysate, primary screen, small-molecule microarray, 635/667 nm fluorescence (AID 1116); conditions: COS7-hLAP1 lysate binding, 635 nm fluorescence, higher = more signal
[10] = biological target: Alpha-bungarotoxin (Bungarus multicinctus) (UniProt P60615); experiment: alpha-bungarotoxin binders on microarray, profiling panel, artefact control for SMM control protein annotation, biochemical, small-molecule microarray, Alexa647 label, 635/667 nm fluorescence (AID 1117); conditions: alpha-BTX-A647 binding fluorescence, higher = more signal
[11] = biological target: Albumin (Bos taurus) (UniProt P02769); experiment: bovine serum albumin binders on microarray, profiling panel, artefact control for SMM control protein annotation, biochemical, small-molecule microarray, Alexa647 label, 635/667 nm fluorescence (AID 1118); conditions: BSA-A647 binding, fluorescence 635 nm, higher = more signal;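 further: score merges 667 nm emission intensity and signal-to-noise per printed compound spot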
[12] = small-molecule microarray binders of probe aXIP, primary screen, biochemical, NeuroSMM set, 635/667 nm fluorescence (AID 1119); conditions: higher = more signal, called active from +8 up or from −8 down;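 further: probe is the protein aXip251-270 applied at 1 µg/mL to compound-printed slides; binding of probe to printed compounds measured as 667 nm fluorescence plus signal to noise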
[13] = small-molecule binders of probe aNOTCH3, primary screen, biochemical, small-molecule microarray, 635/667 nm fluorescence (AID 1120); conditions: higher = more signal;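 further: probe is a biotin-tagged antibody raised against NOTCH3 rather than NOTCH3 protein; score merges spot fluorescence near 667 nm with spot signal to noise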
[14] = small-molecule binders of probe aNOTCH2, primary screen, biochemical, small-molecule microarray, 635/667 nm fluorescence (AID 1121); conditions: higher = more signal;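 further: score merges feature fluorescence read at 667 nm with its signal to noise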
[15] = biological target: Carbonic anhydrase 2 (Homo sapiens) (UniProt P00918); experiment: CAII small-molecule binders, profiling panel, biochemical, small-molecule microarray, Alexa647-labelled CAII (AID 1122); conditions: CAII-A647 binding fluorescence, higher = more signal
[16] = COS7 lysate on small-molecule microarray, probe aHis, 635 nm (AID 1123); conditions: COS7 cell lysate, fluorescence, higher = more signal;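 further: z-score combines 667nm fluorescence intensity with signal-to-noise per printed compound spot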
[17] = compound binding in COS7 lysate, probe aLAP1, primary screen, cell lysate, small-molecule microarray (AID 1124); conditions: probe aLAP1, fluorescence, higher = more signal;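 further: lysate comes from COS7 cells expressing LAP1 and is applied at 0.3 µg/mL; score merges spot fluorescence near 667 nm with signal-to-noise over triplicate slides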
[18] = tested on: Sam68 (KHDRBS1); experiment: Sam68 small-molecule binders, primary screen, biochemical, small-molecule microarray, 635 nm fluorescence (AID 1125); conditions: small-molecule microarray binding, higher = more signal;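 further: score merges 667 nm channel intensity with signal to noise over triplicate slides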
[19] = tested on: Chordin-like protein 2 (CHRDL2); experiment: CHRDL2 small-molecule binders, primary screen, biochemical, small-molecule microarray, 635 nm fluorescence (AID 1126); conditions: small-molecule microarray binding, fluorescence 635 nm; higher = more signal;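 further: printed compound slides probed with Chrdl2 protein at 4 µg/mL for 1 h at 4 C; score merges 667 nm emission intensity with signal to noise over three replicate slides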
[20] = biological target: Concanavalin-A (Canavalia ensiformis) (UniProt P02866); experiment: ConA small-molecule binders, primary screen, artefact control for SMM control protein annotation, biochemical, small-molecule microarray, Alexa647 label, 635 nm (AID 1127); conditions: ConA-A647 binding fluorescence, higher = more signal;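 further: z combines 667 nm emission intensity with signal-to-noise across three replicate slides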
Chain of Concanavalin-A (Canavalia ensiformis) (P02866 whole entry, looked up): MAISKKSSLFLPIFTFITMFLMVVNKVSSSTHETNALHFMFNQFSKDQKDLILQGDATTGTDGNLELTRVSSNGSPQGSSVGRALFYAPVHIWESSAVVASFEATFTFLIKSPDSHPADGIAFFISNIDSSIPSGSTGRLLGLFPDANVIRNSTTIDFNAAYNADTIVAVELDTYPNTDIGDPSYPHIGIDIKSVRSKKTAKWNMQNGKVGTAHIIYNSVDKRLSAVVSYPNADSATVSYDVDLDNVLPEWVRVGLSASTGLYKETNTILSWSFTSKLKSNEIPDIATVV

Chain of Alpha-bungarotoxin (Bungarus multicinctus) (P60615 whole entry, looked up): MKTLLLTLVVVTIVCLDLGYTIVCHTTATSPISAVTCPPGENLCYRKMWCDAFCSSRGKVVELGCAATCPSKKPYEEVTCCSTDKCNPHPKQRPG
Chain of Albumin (Bos taurus) (P02769 whole entry, looked up): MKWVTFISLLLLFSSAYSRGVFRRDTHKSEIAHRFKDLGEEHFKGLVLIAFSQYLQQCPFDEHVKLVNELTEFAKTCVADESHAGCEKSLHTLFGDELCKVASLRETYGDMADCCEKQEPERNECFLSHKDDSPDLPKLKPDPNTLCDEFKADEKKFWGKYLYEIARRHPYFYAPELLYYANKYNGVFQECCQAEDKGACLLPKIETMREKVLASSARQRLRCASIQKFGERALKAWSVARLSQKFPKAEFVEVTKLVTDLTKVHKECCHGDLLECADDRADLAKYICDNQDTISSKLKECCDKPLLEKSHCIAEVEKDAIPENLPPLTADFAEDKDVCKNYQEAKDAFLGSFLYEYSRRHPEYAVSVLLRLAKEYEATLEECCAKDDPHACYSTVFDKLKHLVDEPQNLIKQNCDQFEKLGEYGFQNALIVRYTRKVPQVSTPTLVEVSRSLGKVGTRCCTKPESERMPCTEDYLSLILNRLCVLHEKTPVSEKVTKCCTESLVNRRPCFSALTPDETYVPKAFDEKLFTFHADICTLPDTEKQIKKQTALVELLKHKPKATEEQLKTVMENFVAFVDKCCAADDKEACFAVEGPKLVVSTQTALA
Chain of Torsin-1A-interacting protein 1 (Homo sapiens) (Q5JTV8 whole entry, looked up): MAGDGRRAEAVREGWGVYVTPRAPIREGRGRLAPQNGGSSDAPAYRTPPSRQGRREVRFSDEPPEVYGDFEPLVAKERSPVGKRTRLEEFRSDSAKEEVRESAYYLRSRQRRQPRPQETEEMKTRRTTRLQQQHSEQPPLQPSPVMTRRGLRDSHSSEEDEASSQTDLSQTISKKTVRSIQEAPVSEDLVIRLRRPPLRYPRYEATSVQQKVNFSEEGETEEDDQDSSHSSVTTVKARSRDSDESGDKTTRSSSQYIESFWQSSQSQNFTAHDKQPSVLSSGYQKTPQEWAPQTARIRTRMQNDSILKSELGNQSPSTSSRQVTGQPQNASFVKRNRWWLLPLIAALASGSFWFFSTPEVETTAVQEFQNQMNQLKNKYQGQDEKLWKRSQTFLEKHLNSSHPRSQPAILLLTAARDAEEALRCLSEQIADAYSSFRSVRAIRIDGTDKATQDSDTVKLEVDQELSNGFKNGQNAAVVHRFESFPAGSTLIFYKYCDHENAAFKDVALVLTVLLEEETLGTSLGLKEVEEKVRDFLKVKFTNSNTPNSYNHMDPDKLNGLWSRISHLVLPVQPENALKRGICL
Chain of Left-right determination factor 2 (Homo sapiens) (O00292 whole entry, looked up): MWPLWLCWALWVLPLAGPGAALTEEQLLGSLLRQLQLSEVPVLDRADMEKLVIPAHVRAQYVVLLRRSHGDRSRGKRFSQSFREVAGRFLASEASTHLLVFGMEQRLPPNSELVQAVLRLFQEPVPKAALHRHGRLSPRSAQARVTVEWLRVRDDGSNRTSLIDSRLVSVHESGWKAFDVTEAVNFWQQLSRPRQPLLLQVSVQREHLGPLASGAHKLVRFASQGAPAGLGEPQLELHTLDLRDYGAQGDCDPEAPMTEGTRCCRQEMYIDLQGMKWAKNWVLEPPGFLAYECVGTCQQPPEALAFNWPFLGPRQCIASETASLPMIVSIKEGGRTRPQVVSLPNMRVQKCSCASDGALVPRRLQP

| Compound | composite z-score [1] | z-score [2] | composite z-score [3] | composite z-score [4] | composite z-score [5] | composite z-score [6] | composite z-score [7] | composite z-score [8] | composite z-score [9] | composite z-score [10] | composite z-score [11] | composite Z-score [12] | composite z-score [13] | composite z-score [14] | composite z-score [15] | composite z-score [16] | composite z-score [17] | composite z-score [18] | composite z-score [19] | composite z-score [20] |
| --- | --- | --- | --- | --- | --- | --- | --- | --- | --- | --- | --- | --- | --- | --- | --- | --- | --- | --- | --- | --- |
| CN(C)CCCC[C@@H]1NC(=O)[C@@H]2C[C@H](C(=O)O)[C@H](c3ccc(O)cc3)N2C1=O | 0.668 | 0.883 | 1.15 | -0.0922 | -0.0146 | 0.0078 | -0.138 | 0.69 | 0.485 | 1.2 | -1.07 | 0.361 (inactive) | 0.237 | -0.117 | 0.398 | 0.917 | 0.324 | 0.916 | 0.917 | 1.12 |
| CCOC(=O)C1=CCC(c2cccc3ccccc23)N(S(=O)(=O)c2ccc(C)cc2)C1 (stereo not given) | 1.09 | -0.874 | 0.0938 | 1.47 | 0.509 | 0.0763 | 0.203 | 0.276 | 0.871 | 1.3 | 0.816 | 0.494 (inactive) | 0.056 | -0.0731 | 0.401 | 1.41 | 0.117 | 1.12 | 0.341 | 1.08 |
| CCCN1C(=O)[C@@]2(CCS(=O)(=O)c3ccccc3)N=C(c3ccc(OCCCO)cc3)O[C@H]2c2ccccc21 | 1.45 | -2.08 | 0.224 | 0.248 | -0.598 | -0.0721 | -0.0234 | -0.269 | 0.307 | 1.01 | -0.676 | -0.113 (inactive) | 0.0833 | -0.0956 | 0.294 | 2.41 | 0.163 | 1.3 | 0.637 | 0.892 |
| C=C(CCCC)/C(=C/C[C@@H](OC(=O)c1ccncc1)c1cccc(OCCO)c1)c1cc(C(=O)OC)ccc1OC | -0.414 | -2.29 | 0.725 | 0.652 | -0.732 | -0.143 | -0.138 | -0.452 | 0.344 | 1.21 | 0.6 | -0.259 (inactive) | 0.0893 | -0.0974 | 0.57 | 2.84 | 1.05 | 1.19 | 0.287 | 1.11 |
| COC(=O)C1=CC(c2ccc(CO)cc2)=CC(C2CC2)N(Cc2sc3ccccc3c2Cl)C=C1C(=O)OC (stereo not given) | 1.29 | -1.27 | 0.204 | 2.45 | 0.975 | 0.0017 | 0.246 | 1.38 | 2.42 | 2.75 | 0.971 | 0.152 (inactive) | 0.3 | 0.101 | 0.866 | 2.78 | 0.58 | 1.31 | 0.185 | 1.16 |
| C=CCN1C(=O)[C@@]2(O[C@@H](CCn3cc([C@H](O)c4ccccc4)nn3)[C@H]([Si](C)(C)c3ccc(OC)cc3)[C@H]2C)c2cc(N3CCOC3=O)ccc21 | -0.0922 | -3.71 | -0.125 | 0.0419 | 0.462 | -0.0754 | -0.2 | -0.0428 | 0.559 | -0.577 | 0.0865 | 0.146 (inactive) | -0.0932 | -0.0666 | 0.614 | 1.02 | 0.0741 | 1.11 | -0.0548 | -0.559 |
| O=C(NCC(F)(F)F)[C@@H]1c2ccccc2C(=O)N(Cc2ccccc2Cl)[C@H]1c1ccc(CO)cc1 | -0.804 | -1.03 | -1.44 | -0.483 | -0.135 | -0.147 | 0.245 | -0.0689 | -1.19 | -1.18 | -0.288 | -0.152 (inactive) | -0.48 | -0.182 | 0.761 | 0.546 | 1.03 | -1.35 | -0.584 | -0.907 |
| O=C(NCc1ccccc1)c1ccc(Br)cc1[N+](=O)[O-] | -0.0303 | -0.3 | 0.61 | 0.216 | 0.321 | -0.0462 | -0.141 | -0.318 | 0.0817 | 1.29 | 0.311 | 0.047 (inactive) | 0.116 | -0.0488 | 0.727 | 0.35 | -0.209 | 0.604 | 0.446 | 0.899 |
| CCCCO[C@H]1C[C@H]2C(Br)=C[C@@]1(CO)C(=O)[C@]21CO1 | -0.122 | -1.46 | 0.456 | -0.795 | -1.33 | -0.146 | -0.123 | -0.278 | -0.242 | -0.755 | -1.23 | -0.442 (inactive) | -0.0647 | -0.201 | -0.548 | 0.124 | -0.139 | 0.362 | 0.569 | 0.153 |
| CCOC(=O)C1=C[C@@H](c2ccccc2)N(S(=O)(=O)c2ccc(C)cc2)[C@H]1c1ccc(F)cc1 | 0.431 | -1.97 | 0.446 | 0.37 | 0.342 | -0.0718 | 0.0929 | 0.862 | 0.904 | 1.27 | 0.823 | -0.263 (inactive) | 0.0836 | 0.111 | 0.283 | 1.57 | 0.284 | 1.16 | -0.0043 | 1.12 |
| CO[C@H]1O[C@H](CO)[C@@H](OC(=O)Nc2ccccc2)[C@H](OC(=O)Nc2ccc3c(c2)OCO3)[C@@H]1OC(=O)Nc1ccc2c(c1)OCO2 | 1.32 | -0.245 | -0.244 | 1.92 | -0.819 | -0.0944 | 0.151 | 0.038 | 1.99 | 0.361 | 0.536 | 0.741 (inactive) | 0.0459 | -0.101 | 0.655 | 2.17 | 0.759 | 1.3 | -0.17 | 1.12 |
